Reference: PubChem BioAssay AID1845224 (National Center for Advancing Translational Sciences (NCATS), 2023)
Results filed as inconclusive are left out. Activity calls are given as the source filed them. The call rests on the fitted dose curve; in most records, active means well fitted curve in the direction sought with a large enough effect; inconclusive means small, poorly fitted or top-dose-only effect, or another doubt; inactive means no such curve, though single readings can be large or run the other way.

Tested on: NanoLuc luciferase (engineered Oplophorus gracilirostris luciferase)
Experiment: Confirmatory Nanoluciferase (NLuc) qHTS assay for identification of artifact compounds.
Conditions: secreted NLuc in S16 cell medium, luminescence, 5 min; series mostly up to 39 µM
Method in brief: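 Conditioned medium from NLuc-expressing S16 cells (diluted 1:55) as enzyme source; compounds 15 min at room temperature, then Nano-Glo substrate for 5 min. Luminescence normalized to no-enzyme and DMSO controls, fitted to 4-parameter Hill equation.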

Potency, inactive:
CCCN(CCC)CCNC(=O)CN1C(=O)COc2ccc(S(=O)(=O)N3CCC(C)CC3)cc21
CC(C)[C@@H](C)/C=C/[C@@H](C)[C@H]1CC[C@H]2/C(=C/C=C3\C[C@@H](O)CC[C@@H]3C)CCC[C@]12C
Cc1cc2oc(=O)cc(C)c2c2occ(-c3ccc(Cl)cc3)c12
Oc1ccc(-c2csc(-c3ccc(F)cc3)n2)c(O)c1
C[C@H](CCC(=O)O)[C@H]1CCC2C3CC[C@@H]4C[C@H](O)CC[C@]4(C)C3CC[C@@]21C (stereo partly specified)
N#Cc1cccc(-c2ccc(NC(=O)c3cccs3)cn2)c1
COC(=O)c1c(NC(=O)c2nc(SCc3cccc(C)c3)ncc2Cl)sc2c1CCCC2
CCOc1ccccc1NC(=O)N1CCCn2nc(C)cc21
Cn1cc(S(=O)(=O)N2CCCC2)cc1C(=O)Nc1ccc(C(F)(F)F)cc1
Cc1ccc(C(=O)Nc2nc(-c3ccccc3)ns2)cc1
Cc1cccc(-c2noc(-c3ccc(NCc4ccco4)c([N+](=O)[O-])c3)n2)c1
CCCC[C@H]1C2=C3[C@@H](CC(C(=O)OC)=C[C@@H](C(=O)OC)[C@H]3C(C)(C)C2=O)n2c(=O)n(-c3ccccc3)c(=O)n21
CCOC(=O)c1c(C)[nH]c(C)c1S(=O)(=O)N1CCC(C(=O)N2CCN(c3ccccc3)CC2)CC1
O=C(Nc1nnc(-c2ccco2)o1)c1ccc(Cl)c(Cl)c1
C[C@H](CCC(=O)O)[C@H]1CC[C@H]2[C@@H]3CC[C@@H]4C[C@H](O)CC[C@]4(C)[C@H]3CC[C@]12C
CCC(C(=O)NCc1cc(OC)ccc1OC)n1nc(C)c2sc3ccccc3c2c1=O (stereo unspecified)
